Results filed as inconclusive are left out. The source made the active and inactive calls. Rule for the calls, unless noted: active = hit-call score of the fitted dose curve at least 0.9, where 1 is the maximum; inactive = score below 0.9.
Key:
[1] = ACEA_ER_80hr: ACEA Biosciences xCELLigence Real-Time Cell Analysis on Estrogen Receptor Agonism for Proliferation (AID 2282667; active = hit-call score of the fitted dose curve at least 0.9, where 1 is the maximum); conditions: T47D proliferation, impedance (xCELLigence), 80 h
Summary of the method: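 Real-time electrical impedance tracked growth of the human breast line T47D, with the 80 h post-dosing value used. Dosing spanned eight 1:4 steps down from a 100 uM final top concentration, run in duplicate.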

[2] = APR_HepG2_CellCycleArrest_24hr: Apredica 24-hour HepG2 Assay for Cell Cycle Arrest (AID 2282905); conditions: imaging, actives raise or lower the signal;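 note: cell cycle arrest scored as ratio of 2N to 4N nuclear DNA content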
Summary of the method: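 Compounds at 0.39–200 uM (0.5% DMSO) for 24 h, then fixed and Hoechst 33342 stained. Cell-cycle analysis of nuclear DNA content by high-content imaging, fitted bidirectionally versus DMSO.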

[3] = APR_HepG2_NuclearSize_24hr: Apredica 24-hour HepG2 Assay for Nuclear Size (AID 2282907); conditions: high-content imaging, actives raise or lower the signal
Summary of the method: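 HepG2 cells exposed 24 h to compounds at 0.39–200 uM (0.5% DMSO), fixed, Hoechst 33342 stained and imaged at 20x; nuclear diameter measured by automated image analysis, fitted bidirectionally against DMSO controls.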

[4] = APR_HepG2_CellLoss_24hr: Apredica 24-hour HepG2 Assay for Cell Loss (AID 2282908); conditions: high-content imaging;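 for AC50: fit in both directions so a hit may be cell loss or gain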
Summary of the method: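 HepG2 cells exposed 24 hr to 0.39–200 uM compound in duplicate at 0.5% v/v final DMSO. Cells fixed in 3.7% formaldehyde and Hoechst 33342-stained. Cell number came from nuclear imaging at 20x. Bidirectional fit versus DMSO.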

[5] = APR_HepG2_MicrotubuleCSK_24hr: Apredica 24-hour HepG2 Assay for Microtubule CSK Stabilty (AID 2282909); conditions: HepG2 microtubule cytoskeleton imaging, actives raise or lower the signal
Summary of the method: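 HepG2 cells were treated 24 hr with compound at 0.39–200 uM in duplicate (0.5% DMSO final), then fixed and permeabilized. Alpha-tubulin immunofluorescence was imaged by high-content microscopy, with bidirectional fitting against DMSO and taxol as positive control.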

[6] = APR_HepG2_MitoticArrest_24hr: Apredica 24-hour HepG2 Assay for Mitotic Arrest (AID 2282910); conditions: high-content imaging, actives raise or lower the signal
Summary of the method: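 HepG2 cells, 24 h exposure at 0.39-200 uM (10 concentrations, duplicate, 0.5% DMSO). Fixed, stained for phospho-histone H3 with Hoechst; imaged by high-content microscopy, bidirectional fit versus DMSO.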

[7] = APR_HepG2_MitoMembPot_24hr: Apredica 24-hour HepG2 Assay for Mitochondrial Membrane Potential (AID 2282911); conditions: imaging, actives raise or lower the signal
Summary of the method: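 Cells are dosed for 24 hr across 0.39 to 200 uM with solvent held at 0.5% DMSO. They are then stained with 250 nM MitoTracker Red CMXRos for 30 min, fixed in 3.7% formaldehyde and imaged.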

[8] = APR_HepG2_MitoMass_24hr: Apredica 24-hour HepG2 Assay for Mitochondrial Mass (AID 2282912); conditions: high-content imaging, actives raise or lower the signal
Summary of the method: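 HepG2 cells exposed 24 hr to 0.39–200 uM compound, 0.5% v/v DMSO, in duplicate. Stained before fixation with 250 nM MitoTracker Red CMXRos for 30 min, then imaged at 20x with Hoechst nuclei. Fitted in both directions against DMSO.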

[9] = APR_HepG2_p53Act_24hr: Apredica 24-hour HepG2 Assay for p53 Activation (AID 2282913); conditions: high-content imaging, actives raise or lower the signal;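 note: p53 protein immunofluorescence averaged per cell in HepG2 with Hoechst nuclei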
Summary of the method: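 Human HepG2 liver cells; 24 hr cpd treatment, 0.39–200 uM, 0.5% DMSO final. Fixed in 3.7% formaldehyde, permeabilized with 0.5% Triton X-100, stained with anti-p53/Cy5 plus Hoechst 33342. Six images per well at 20x; gain or loss vs DMSO.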

[10] = APR_HepG2_CellCycleArrest_72hr: Apredica 72-hour HepG2 Assay for Cell Cycle Arrest (AID 2282914); conditions: high-content imaging, actives raise or lower the signal
Summary of the method: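 Read-out is Hoechst-stained nuclear DNA content measured by automated fluorescence imaging (20x, six images per well), fitted in both directions relative to DMSO. Human HepG2 liver cells received 0.39–200 uM compound for 72 hr at 0.5% v/v DMSO.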

[11] = APR_HepG2_CellLoss_72hr: Apredica 72-hour HepG2 Assay for Cell Loss (AID 2282915); conditions: high-content imaging
Summary of the method: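 HepG2 cells exposed 72 h to compound at 0.39–200 uM (10 concentrations, duplicate) in 0.5% DMSO. Fixed with 3.7% formaldehyde and Hoechst 33342-stained. Imaged at 20x; nuclear count gives cell number, fitted bidirectionally versus DMSO.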

[12] = APR_HepG2_P-H2AX_72hr: Apredica 72-hour HepG2 Assay for H2AX Phosphorylation (AID 2282916); conditions: imaging, actives raise or lower the signal;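 note: phospho-histone H2A.x immunostain intensity per cell marking DNA damage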
Summary of the method: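 HepG2 cells treated 72 h at 0.39–200 uM, 0.5% DMSO final, duplicates. Formaldehyde-fixed, Triton-permeabilised, immunostained for phospho-H2A.x with Hoechst; fluorescence imaged at 20x, bidirectional fit versus DMSO.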

[13] = APR_HepG2_MitoMembPot_72hr: Apredica 72-hour HepG2 Assay for Mitochondrial Membrane Potential (AID 2282917); conditions: imaging, actives raise or lower the signal
Summary of the method: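 HepG2 cells dosed 72 hr with compound at 0.39–200 uM in duplicate, 0.5% v/v DMSO final. Mitochondria stained with 250 nM MitoTracker Red CMXRos for 30 min before formaldehyde fixation, imaged by high-content fluorescence; bidirectional fit versus DMSO.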

[14] = APR_HepG2_MitoticArrest_72hr: Apredica 72-hour HepG2 Assay for Mitotic Arrest (AID 2282918); conditions: high-content imaging, actives raise or lower the signal
Summary of the method: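 Read-out is phospho-histone H3 immunofluorescence with Hoechst nuclear segmentation, imaged at 20x. Human HepG2 liver cells received ten concentrations (0.39–200 uM, final DMSO 0.5% v/v) for 72 hr before fixation. Gain or loss of signal was fitted relative to DMSO.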

[15] = APR_HepG2_MicrotubuleCSK_72hr: Apredica 72-hour HepG2 Assay for Microtubule CSK Stabilty (AID 2282919); conditions: HepG2 microtubule cytoskeleton, high-content imaging, actives raise or lower the signal
Summary of the method: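 HepG2 cells were exposed 72 hr to compound at 0.39–200 uM in duplicate (0.5% DMSO final), then fixed and permeabilized. Alpha-tubulin immunofluorescence was imaged by high-content microscopy, with bidirectional fitting against DMSO and taxol as positive control.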

[16] = APR_HepG2_P-H2AX_24hr: Apredica 24-hour HepG2 Assay for H2AX Phosphorylation (AID 2282920); conditions: high-content imaging, actives raise or lower the signal
Summary of the method: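 HepG2, 24 hr, cpd 0.39–200 uM (10 conc, duplicate), DMSO 0.5% v/v final. Fix 3.7% formaldehyde, Triton X-100 permeabilize, anti-phospho-H2A.x 1:200 + Hoechst 2 ug/mL. Imaged, bidirectional fit vs DMSO.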

[17] = APR_HepG2_StressKinase_72hr: Apredica 72-hour HepG2 Assay for Stress Kinase (AID 2282921); conditions: HepG2 stress kinase (phospho-c-Jun) imaging, actives raise or lower the signal
Summary of the method: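 HepG2 cells treated 72 hr with 0.39–200 uM compound, 0.5% v/v DMSO, duplicate wells. After formaldehyde fixation and Triton permeabilization, stained with anti-phospho-c-Jun (1:500) and Cy3 secondary, imaged at 20x. Fitted in both directions against DMSO.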

[18] = APR_HepG2_StressKinase_24hr: Apredica 24-hour HepG2 Assay for Stress Kinase (AID 2282922); conditions: HepG2 stress kinase (phospho-c-Jun) imaging, actives raise or lower the signal
Summary of the method: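 HepG2 cells exposed 24 h to 0.39–200 uM compound in duplicate (0.5% v/v DMSO final). Cells fixed in 3.7% formaldehyde, permeabilized and immunostained for phospho-c-Jun; read by high-content fluorescence imaging, fitted bidirectionally against DMSO.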

[19] = APR_HepG2_p53Act_72hr: Apredica 72-hour HepG2 Assay for p53 Activation (AID 2282923); conditions: high-content imaging, actives raise or lower the signal;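 note: average cellular p53 protein immunofluorescence intensity in HepG2 cells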
Summary of the method: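 HepG2 cells exposed 72 h to 0.39–200 uM in 0.5% DMSO, duplicates. Fixed, permeabilized cells immunostained for p53 (Cy5) with Hoechst; imaged at 20x, fluorescence analyzed bidirectionally against DMSO.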

[20] = APR_HepG2_MitoMass_72hr: Apredica 72-hour HepG2 Assay for Mitochondrial Mass (AID 2282924); conditions: high-content imaging, actives raise or lower the signal;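 note: MitoTracker Red CMXRos stain intensity per cell imaged as mitochondrial mass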
Summary of the method: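 HepG2 cells dosed 72 hr at 0.39–200 uM (0.5% DMSO), in duplicate. MitoTracker Red CMXRos 250 nM loaded 30 min before formaldehyde fixation; high-content fluorescence imaging, bidirectional fit versus DMSO.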

Measured: AC50

CCCCCCCCCCCCCCO
inactive: [1] | [3] | [7] | [13] | [17] | [18] | [20]
active: [2] 162 µM | [4] 98.1 µM | [5] 107 µM | [6] 99.3 µM | [8] 106 µM | [9] 95.8 µM | [10] 100 µM | [11] 106 µM | [12] 98.6 µM | [14] 90.9 µM | [15] 114 µM | [16] 101 µM | [19] 104 µM

CCCC(CCC)C(=O)O
inactive: [1] | [2] | [3] | [4] | [5] | [6] | [7] | [8] | [10] | [11] | [12] | [14] | [15] | [16] | [17] | [18] | [20]

NC(N)=O
inactive: [1] | [2] | [3] | [4] | [5] | [6] | [7] | [8] | [10] | [11] | [12] | [14] | [15] | [16] | [17] | [18] | [20]

O=C(O)c1cccc(C[C@@H]2COc3ccc(OCc4nc5cc(F)ccc5s4)cc3[C@@H]2O)c1
active: [2] 50.1 µM | [4] 53.9 µM | [6] 93.5 µM | [8] 156 µM | [9] 97.2 µM | [10] 64 µM | [11] 63.7 µM | [12] 97.3 µM | [14] 102 µM | [16] 105 µM | [17] 66.3 µM | [18] 110 µM | [19] 73.1 µM | [20] 178 µM
inactive: [1] | [3] | [5] | [7] | [13] | [15]

CCCCCCCCCCCCCCCCOS(=O)(=O)O
inactive: [1] | [2] | [3] | [4] | [5] | [6] | [7] | [8] | [9] | [10] | [11] | [12] | [14] | [15] | [16] | [17] | [18] | [19] | [20]

OCc1c[nH]c2ccccc12
inactive: [1]

c1ccc2ncccc2c1
inactive: [1] | [2] | [3] | [4] | [5] | [6] | [7] | [8] | [9] | [10] | [11] | [12] | [13] | [14] | [15] | [16] | [17] | [18] | [19] | [20]

O=C(O)[C@H](O)[C@@H](O)C(=O)O
inactive: [1] | [2] | [3] | [4] | [5] | [6] | [7] | [8] | [10] | [11] | [12] | [14] | [15] | [16] | [17] | [18] | [20]

FC(F)(F)C(F)(F)C(F)(F)C(F)(F)C(F)(F)C(F)(F)I
inactive: [1]

O=C(Cl)C(F)(F)C(F)(F)C(F)(F)C(=O)Cl
inactive: [1]

OCCC(F)(F)C(F)(F)C(F)(F)C(F)(F)F
inactive: [1]

COc1cc2c(c(OC)c1OC)-c1ccc(OC)c(=O)cc1[C@@H](NC(C)=O)CC2
active: [2] 0.0391 µM | [4] 0.0447 µM | [6] 0.0382 µM | [10] 0.0732 µM | [11] 0.0536 µM | [12] 0.0815 µM | [14] 0.0391 µM | [15] 0.0628 µM | [16] 0.0797 µM | [17] 0.0456 µM | [18] 0.0391 µM
inactive: [1] | [3] | [5] | [7] | [8] | [20]

NC(=O)N1c2ccccc2C=Cc2ccccc21
active: [1] 69.5 µM
inactive: [2] | [3] | [4] | [5] | [6] | [7] | [8] | [10] | [11] | [12] | [14] | [15] | [16] | [17] | [18] | [20]

CCCCCCCC/C=C\CCCCCCCC(=O)OC[C@@H](O)[C@H]1OC[C@H](O)[C@H]1O
inactive: [1] | [2] | [3] | [4] | [5] | [6] | [7] | [8] | [9] | [10] | [11] | [12] | [14] | [15] | [16] | [17] | [18] | [19] | [20]

O=C(O)c1ccc2c(c1)nc(C(=O)NC1CCN(C3CC3)CC1)n2Cc1cc(-c2ccc(Cl)s2)on1
inactive: [1] | [2] | [3] | [4] | [5] | [6] | [7] | [8] | [9] | [10] | [11] | [12] | [13] | [14] | [15] | [16] | [17] | [18] | [19] | [20]

FC(F)(F)COC(OCC(F)(F)F)OCC(F)(F)F
inactive: [1]

CCc1cccc(CC)c1N
inactive: [1] | [2] | [3] | [4] | [5] | [6] | [7] | [8] | [9] | [10] | [11] | [12] | [14] | [15] | [16] | [17] | [18] | [19] | [20]

CCCCN1C(=O)[C@@H]([C@H](O)C2CCCCC2)NC(=O)C12CCN(Cc1ccc(Oc3ccc(C(=O)O)cc3)cc1)CC2
active: [4] 48.3 µM | [6] 59.8 µM | [11] 48.1 µM | [12] 46.4 µM | [14] 54.3 µM | [16] 67.8 µM | [17] 39.9 µM | [19] 38.7 µM
inactive: [1] | [2] | [3] | [5] | [7] | [8] | [9] | [10] | [15] | [18] | [20]
